High-throughput results deposited in PubChem by National Center for Advancing Translational Sciences (NCATS).
Sampled rows, rich in hits. Any-hit rate of the full collection: about 21%.
Shiga inhibitor: Shiga toxin inhibition; Vero cells, Shiga toxin protein synthesis inhibition reporter; inhibition, % at 38.7 µM; actives 9.2% (n = 290,000); in the data active = inhibition mostly above about 28%, no sharp cut-off; inactive = mostly below about 43%; note: 0% is about no effect
HCV inhibitor: blocks hepatitis C virus | actives 3.4% (n = 340,000) | Huh7.5.1 HCVcc-Cre infection, luciferase reporter, 44 h | Potency, µM (doses to about 41.8 µM), inactives show at the top dose activity change, negative = inhibition, usual class: inhibitors; note: potency is the fitted concentration of half-maximal effect; % is set by controls: 0 for no effect and ±100 for the full control effect
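Antiviral activity was scored by luciferase reporter output from cells infected with HCVcc-Cre (~0.5 moi) in presence of compound, 44 h infection period, cells seeded 1,000/well 4 h prior.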
Cycloheximide cs: affects cycloheximide protein synthesis inhibition readout, counter-screen. cell reporter, cycloheximide protein synthesis inhibition counterscreen. max response, %. actives 12% (n = 300,000). AID 2314; in the data active = max response mostly above about 13%, no sharp cut-off; inactive = mostly below about 14%; note: read at 38.3 µM for the half of the compounds with a filed dose; 0% is about no effect
HCMV inh: human cytomegalovirus inhibition; activity change, negative = inhibition, % at 57.5 µM; AID 1259415; actives 4.5% (n = 410,000); HFF cells, HCMV-luciferase reporter, 72 h; stronger effect = lower value; in the data active = activity change below about -60%; inconclusive = no clear call, values can overlap the other calls; inactive = above about -39%; note: % is set by controls: 0 for no effect and ±100 for the full control effect
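Luciferase read-out from HCMV-luciferase-infected HFFs (MOI 1 PFU/cell) 72 h post infection at 37C; compounds added after 16 h cell attachment; activity normalized between buffer-only basal and Salinomycin (10uM) inhibitor controls.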
Pf growth 96h: P. falciparum growth inhibition at 96 hour, primary screen for plastid delayed-death inhibitors; Potency, µM (top dose mostly 28.7 µM), for the others: at the highest dose activity change, negative = inhibition, most hits filed as inhibitors; actives 6.9% (n = 320,000); AID 504834; P. falciparum luciferase reporter growth, 96 h; note: potency is the fitted concentration of half-maximal effect; % is set by controls: 0 for no effect and ±100 for the full control effect
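Readout is luminescence from an integrated firefly luciferase in P. falciparum. Red cells, 2% hematocrit and 0.05% parasitemia final, were cultured with compound through two parasite generations (96 hours) at 37 C, 5% CO2.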
Pf growth 48h: inhibits P. falciparum growth in the first generation, 48 h; P. falciparum luciferase growth in erythrocytes, 48 h; Potency, µM (highest dose often 28.7 µM), for inactives: top-dose activity change, negative = inhibition, usual class: inhibitors; actives 5.9% (n = 310,000); AID 504832; note: potency is the fitted concentration of half-maximal effect; % is set by controls: 0 for no effect and ±100 for the full control effect
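Compounds are pin-transferred into medium, infected erythrocytes (2% hematocrit, 0.1% parasitemia final) are added, and plates sit one parasite generation at 37 C in 5% CO2. Detection reagent is then added and luminescence measured.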
* marks the source's active call; other numbers are inactive results; i = inactive; u = inconclusive; x = no result shown; + = active, no number; ! = not active in a repeat; [ ] = dose if it differs, or a comment. Unless noted, calls come from the whole dose curve; as a rule, active = well fitted inhibition curve with a large enough effect; inconclusive = small, poorly fitted or top-dose-only effect, or another doubt; inactive = no such curve, though single readings can be large or run the other way.

SMILES | Shiga inhibitor | HCV inhibitor | Cycloheximide cs | HCMV inh | Pf growth 96h | Pf growth 48h
CC(C)C[C@H]1COCCS(=O)(=O)N1Cc1cccc(F)c1 | x | -13%[8.37 µM] | x | -2 | x | x
Cc1cc(Cn2nc(-c3ccccc3)cc2C(=O)NCc2cccc(C(F)(F)F)c2)on1 | x | u | x | 1 | u | u
CCCn1c(-c2cccs2)nc2nc3ccccc3nc21 | 27 | u | 11 | 138 | u | -4%
O=C(Nc1cccc(C(F)(F)F)c1)C1CCCN(S(=O)(=O)c2cccc3nsnc23)C1 (stereo not drawn) | x | x | x | 12 | x | x
O=C(CN1CCN(S(=O)(=O)c2ccccc2)CC1)NCCc1ccccc1 | -10 | 17% | -6 | -14 | -28% | 19%
CCOC(=O)Nc1cccnc1Sc1ccc(Cl)cc1 | x | 1% | x | -10 | x | x
O=C(Nc1ccc(F)cc1)c1cc(Cl)sc1Cl | 77* | 9% | 29* | 7 | 81% | 31%
O=C(N/N=C/c1ccccc1)c1sccc1OCc1ccc(F)cc1 | 2 | u | 9 | -62* | u | u
Cc1ccnc(NS(=O)(=O)c2ccc(NC(=O)C3CC=CCC3C(=O)O)cc2)n1 (stereo not drawn) | 1 | 22% | -4 | u | u | -2%
Cc1ccc(-c2nnc(SCC(=O)NC3CC3)o2)cc1 | 61* | 0% | 24* | 33 | 2% | 14%
Cc1ccc(NC(=O)Cn2nnc(-c3ccccc3)n2)c(C)c1 | x | x | x | -5 | x | x
CCN(Cc1ccccc1)C(=O)COC(=O)[C@@H]1CCCN1C(=O)c1cccs1 | x | -11% | x | -7 | x | x
O=C(COc1ccc(Cl)cc1)OCc1cc(=O)n2nc(C3CCCCC3)sc2n1 | x | x | x | 7 | x | x
O=C(CN1C2CCCC1CC(NC(=O)C1CCCCC1)C2)Nc1ccccc1C(F)(F)F (stereo not drawn) | 21 | 10µM* | -6 | -33 | 9% | u
C#CCOCCOCCOCCNc1nc(N2CCN(C(=O)Cn3cc(CCO)nn3)CC2)nc(N2CCN(C(=O)Cn3cc(CC(C)O)nn3)CC2)n1 (stereo not drawn) | x | 30% | x | 41 | x | x
Oc1ccc(-c2nc3ccccn3c2NCc2ccc3c(c2)OCO3)cc1 | 15 | u | 25* | -23 | u | -7%
COc1ccc(N2CC(NC(=O)C3CCCC3)CC2=O)cc1 (stereo not drawn) | x | x | x | 68 | x | x
O=C(NC(=S)N1CCc2ccccc21)c1ccc(Br)o1 | 24 | 7% | 14 | 84 | u | u
O=C1/C(=C\c2ccc(C(F)(F)F)cc2)CSc2sccc21 | 11 | 3% | 14 | 60 | 0% | u
Cc1cc(NC(=O)c2ccc3c(c2)OCCO3)ccc1NC(=O)c1ccco1 | -10 | u | 12 | -5 | -17% | 7%
CN(C)c1ccc(/C=C/C=C2/SC(=S)N(c3ccccc3)C2=O)cc1 | 88* | 7% | 33* | -36 | 9% | 119%
CCC(=O)NC(c1cc(Cl)c2cccnc2c1O)C1CC1 (stereo not drawn) | x | x | x | -95* | 2.9µM* | 3.7µM*
CN(C)c1ccc(CNn2cnnc2SCc2ccccc2F)cc1 | 37* | 0% | 25* | 75 | x | 15%
Cc1csc(NC(=O)c2cc3c(s2)CCC3)n1 | 86* | 7% | 64* | 47 | 170% | 159%
CCOC(=O)C1CCCN(C(=O)c2ccc(S(=O)(=O)NCc3ccco3)cc2)C1 (stereo not drawn) | x | 6% | x | -16 | 12µM* | u
SMILES | Shiga inhibitor | HCV inhibitor | Cycloheximide cs | HCMV inh | Pf growth 96h | Pf growth 48h
O=C(Nc1ccc(CN2CCOCC2)cc1)c1ccc(Cl)cc1Cl | 11 | 10µM* | 17* | -38 | 13% | -32%
CCC(C)c1ccc(C2C3=C(Nc4nc(N)[nH]c(=O)c42)c2ccccc2C3=O)cc1 (stereo not drawn) | -1 | 7.9µM* | -2 | -65* | u | -17%
COc1ccc(CC(NC(C)=O)C(=O)NC2CCN(c3c(Cc4ccccc4)c(C)nc4ncnn34)CC2)cc1OC (stereo not drawn) | 12 | 3%[0.335 µM] | 0 | 19 | u | 12µM*
CCCCCn1c(=NC(=O)c2ccco2)c(C(=O)OCC)cc2c(=O)n3ccccc3nc21 | 4 | u | -3 | -32 | 15µM* | -38%
O=C(CCNC(=O)c1ccc(Br)cc1)NCc1ccco1 | x | u | x | 7 | 27% | 38%
CC(=O)/C(=C\Nc1ccc(OCc2ccccc2)cc1)c1ccccc1 | 12 | -11% | 12 | 0 | -7% | -12%
COc1ccc(CC(=O)Nc2c3c(nn2-c2cccc(C)c2C)CS(=O)C3)cc1OC (stereo not drawn) | -3 | 28% | -2 | 0 | 2.6µM* | 16%
Cc1[nH]n(-c2ccccc2)c(=O)c1N=Nc1ccc2c(c1)OCO2 | 115* | 7% | 32* | 25 | 54% | 198%
O=C(NCCCCc1ccccc1)c1nn(-c2ccccc2)nc1CO | x | x | x | -8 | x | x
Cc1ccc(C#N)c(SCc2ccccc2F)n1 | 21 | 4% | 7 | u | 60% | 22%
COc1ccccc1[C@@H]1C(c2ccc(F)cc2)=NN(c2ccc(Br)cc2)[C@H]1C(=O)N1CCOC1=O | i | x | -2 | x | x | x
CN(C)S(=O)(=O)n1cc(/C=C(\NC(=O)c2ccccc2F)C(=O)NCCCn2ccnc2)c2ccccc21 | 1 | -25% | 2 | -1 | -7% | 10µM*
COc1ccc(NC(=O)CCn2c(=O)c3cccn3c3ccccc32)c(OC)c1 | -3 | u | -7 | -35 | 12µM* | u
CCOC(=O)N1CCC(NC(=S)Nc2ccc3nc(N4CCN(C)CC4)cc(C)c3c2)CC1 | -9 | 10µM* | -2 | -31 | -21% | u
Cn1c2ccccc2c2nnc(SCc3nnc(-c4ccccc4)o3)nc21 | -14 | x | -3 | x | 4.1µM* | 9%
COc1cccc(N=Nc2c(N)[nH][nH]c2=O)c1 | 59* | u | 55* | 25 | 162% | 148%
COC(=O)CN1C(=O)[C@H]2[C@@H](c3ccc(C)o3)N3C(=O)CN(CCO)C(=O)[C@@]3(Cc3ccccc3)[C@H]2C1=O | 1 | 12% | -1 | 20 | -4% | 30%
Cc1ccc(C(=O)NC(=S)Nc2ccc(CN3CCOCC3)cc2)cc1 | 15 | u | 10 | 29 | -27% | -17%
O=C1/C(=C/c2cccc(Br)c2)SC(=S)N1CCC(=O)N(CCO)c1ccccc1 | 1 | -17% | -1 | -104* | -20% | -19%
CSc1ncccc1C(=O)OCC(=O)c1cc(C)n(CC2CCCO2)c1C (stereo not drawn) | 56* | 18% | 39* | 0 | 24% | 15%
CC(C)(CCO)Nc1ncnc2onc(-c3ccc(F)cc3)c12 | 33 | 2% | 1 | -64* | 1% | -7%
CN=c1scc(-c2ccccc2F)n1/N=C(\C)c1cccnc1 | 149* | 32µM* | 48* | -12 | u | 0%
Oc1ccccc1-c1cc(C(F)(F)F)[nH]n1 | -6 | x | 10 | x | 9.3µM* | u
